GPR151 activ – activators of human GPR151, primary screen, cell-based, PathHunter beta-arrestin, luminescence; PathHunter beta-arrestin GPR151 cells; G-protein coupled receptor 151 (Homo sapiens), Q8TDV0; activation, % at 11.2 µM; 650,000 tested, 1% active; in the data active = activation above about 4.9%;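 also: 0% = median of compound wells and 100% = cells with positive control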
TEAD-YAP inh – TEAD-YAP interaction inhibition, primary screen, TEAD-YAP interaction inhibitor project, luminescence, HEK-TIYL cells. TEAD-Gal4/YAP UAS-luciferase luminescence. inhibition, % at 9.12 µM. 640,000 tested, 1.4% active. AID 1259422, 2018; in the data active = inhibition above about 32%;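 also: 0% = median of test compound wells and 100% = reference inhibitor wells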
MITF primary – MITF inhibitors, primary screen, biochemical, AlphaScreen, human | AlphaScreen MITF homodimerization, bead proximity signal | inhibition, % at 2.6 µM | 650,000 tested, 0.91% active | AID 1259374, 2018; in the data active = inhibition above about 50%;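 also: 0% = vehicle wells with protein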
FBW7 act – FBW7 E3 ligase activators, primary screen, biochemical, AlphaScreen, human; 650,000 tested, 0.13% active; F-box/WD repeat-containing protein 7 (Homo sapiens), Q969H0; AlphaScreen FBW7–phospho-cyclin E peptide binding, activator screen; AID 1259310, 2017; normalized activity (activation), % at 26.1 µM; in the data active = normalized activity above about 1.9%;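 also: purified mutant Fbw7 with reduced substrate affinity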
Target sequence (Q969H0 whole entry, looked up): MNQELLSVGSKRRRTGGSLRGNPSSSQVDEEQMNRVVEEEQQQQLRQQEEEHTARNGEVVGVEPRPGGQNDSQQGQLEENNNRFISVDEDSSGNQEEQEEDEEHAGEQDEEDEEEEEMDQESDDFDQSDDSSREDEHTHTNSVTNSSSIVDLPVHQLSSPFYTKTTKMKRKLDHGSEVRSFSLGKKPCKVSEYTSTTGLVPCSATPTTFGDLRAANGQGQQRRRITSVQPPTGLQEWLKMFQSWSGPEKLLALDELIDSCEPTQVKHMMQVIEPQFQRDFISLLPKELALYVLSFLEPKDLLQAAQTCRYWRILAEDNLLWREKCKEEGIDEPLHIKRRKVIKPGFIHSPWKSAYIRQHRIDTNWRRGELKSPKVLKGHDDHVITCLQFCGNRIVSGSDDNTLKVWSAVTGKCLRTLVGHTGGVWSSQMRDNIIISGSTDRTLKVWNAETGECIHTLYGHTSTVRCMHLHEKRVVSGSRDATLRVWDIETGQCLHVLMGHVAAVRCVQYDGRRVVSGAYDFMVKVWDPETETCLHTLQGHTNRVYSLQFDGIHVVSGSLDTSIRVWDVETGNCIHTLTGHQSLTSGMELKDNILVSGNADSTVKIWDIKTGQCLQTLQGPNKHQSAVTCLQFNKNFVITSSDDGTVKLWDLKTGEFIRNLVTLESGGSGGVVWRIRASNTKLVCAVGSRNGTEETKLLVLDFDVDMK
GPR151 conf act – GPR151 activators, triplicate retest, confirmation, cell-based, PathHunter beta-arrestin, luminescence; AID 1508609, 2020; GPR151 PathHunter beta-arrestin cells, 90 min; % of EA-reagent control over plate median; activation, % at 11.2 µM; 6,700 tested, under 10 active; shares compounds with GPR151 activ;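 active = mean percent activation across replicates above the confirmation screen cutoff of 4.91%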
GPR119 counter – GPR119 activators in beta-arrestin cells, counter-screen for GPR151 activator project, cell-based, PathHunter beta-arrestin, luminescence, triplicate; shares compounds with GPR151 activ; activation, % at 11.2 µM; 90 min; 0 = compound-well median, 100 = enzyme-acceptor control; 6,700 tested, 0.3% active;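 active = mean percent activation in the counterscreen above 29.09%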;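 also: counterscreen on off-target GPR119 to flag nonselective hits from the GPR151 activator screen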
* hit, by the source's call; / = no result shown. Shown are actives, neighbours in structure and some others; about 3.5% of the full set was active somewhere.

SMILES | GPR151 activ | TEAD-YAP inh | MITF primary | FBW7 act | GPR151 conf act | GPR119 counter
Cc1[nH]c2ccc(-c3nnc(SCC(=O)Nc4ccc(F)cc4)o3)cc2c1C | -0.6 | -28.3 | 12.4 | -0.3 | / | /
CCOC(=O)c1nc(-c2ccccc2)oc1C(F)(F)F | 0.3 | 1.7 | 10.3 | 0.2 | / | /
O=C(CN1CCCCC1)N/N=C/c1ccccc1O | 5.8* | 13.3 | 49.4 | -0.3 | 1.1 | 11.5
C(=C\CSc1cccc2cccnc12)/CSc1cccc2cccnc12 | -1.1 | -7.8 | 1.8 | -1.5 | / | /
CCOC(=O)Nc1cccc(NS(C)(=O)=O)c1 | 2.3 | -9.4 | -7.4 | -0.1 | / | /
C=CCn1c(=O)c2c(nc3n(-c4cccc(Cl)c4)c(C)c(C)n23)n(C)c1=O | 6.3* | -4.6 | -0.7 | 0.0 | -1.2 | -2.6
O=C1CCC(=O)N1c1ccc(SCc2ccc(F)cc2)cc1 | 0.1 | -2.8 | -2.4 | 0.1 | / | /
O=C1NC2(CCc3ccccc3C2)C(=O)N1CN1CCN(Cc2ccc3c(c2)OCO3)CC1 (configuration not stated) | 8.3* | 8.6 | 5.2 | -0.1 | -0.4 | -1.0
CC(C)c1nnc(NC(=O)C2CCCN(C(=O)Nc3ccccc3)C2)s1 (configuration not stated) | 0.2 | -0.9 | 5.0 | 0.3 | / | /
O=C(Nc1ccc(-c2nc3ccccc3[nH]2)cc1)c1ccc(C(=O)c2ccccc2)cc1 | -0.4 | 2.1 | 1.7 | 0.1 | / | /
Cc1csc(Sc2ccc([N+](=O)[O-])cc2C(=O)OC(C)C#N)n1 (configuration not stated) | 5.3* | 2.3 | 3.9 | -0.2 | -0.3 | 4.5
COC(=O)c1ccc(NC(=O)Cn2nc3n(C)c4ccccc4n3c(=O)c2=O)cc1 | 8.8* | -12.3 | 3.0 | -0.1 | 0.9 | 1.9
COc1ccc(CCNC(=O)NC2CC(=O)N(c3cccc(F)c3)C2)cc1 (configuration not stated) | 1.2 | -2.7 | -3.2 | 0.0 | / | /
COc1ccc(OC)c2c1sc(=NC(=O)c1ccco1)n2C | 5.3* | -12.7 | -14.9 | -0.1 | 1.2 | 5.8
Cc1ccc(C(=O)NNC2=NCCC2)cc1 | 5.6* | -6.4 | -0.6 | 0.5 | 0.4 | 6.0
CCOC(=O)COc1ccc2c(=O)c(Oc3cccc(OC)c3)coc2c1 | 5.3* | 2.9 | 1.6 | 0.1 | 1.9 | 6.4
COc1ccc(Cl)cc1N(CC(=O)Nc1cccc(C(C)=O)c1)S(C)(=O)=O | 5.8* | -0.2 | 7.0 | -0.1 | 0.6 | -1.5
CC(NC(=O)COc1ccccc1C#N)c1ccccc1 (configuration not stated) | -1.0 | 3.3 | -5.9 | 0.3 | / | /
NCc1cccc(CNC(=O)c2c[nH]c3cc(-c4cn[nH]c4)ccc23)c1 | 5.1* | -11.5 | -10.6 | -0.3 | -1.6 | -7.4
O=C(c1ccc(Cl)cc1)c1ccc(NC(=O)c2cc(Br)cc(Br)c2O)cc1Cl | -1.7 | -4.9 | -2.9 | 0.0 | / | /
O=C1CC(c2cc3c(cc2[N+](=O)[O-])OCO3)c2ccc3ccccc3c2N1 (configuration not stated) | 11.8* | -0.6 | 0.0 | -0.3 | 0.5 | -0.5
COc1ccc(CC2(CCC(=O)N[C@H](C)c3ccc(OC)cc3)CCC(=O)N2)cc1 (some centres not stated) | 5.1* | 6.7 | -4.2 | -0.1 | -0.9 | -6.7
CC(=O)NC(=S)Nc1ccc(S(N)(=O)=O)cc1 | 5.5* | -7.4 | 0.0 | 0.1 | 0.5 | 1.6
O=C(NC1CCCCC1)c1cc(-c2ccccc2)on1 | -0.2 | -46.9 | 0.8 | 0.4 | / | /
O=C(Nc1ccc(S(=O)(=O)Nc2nccs2)cc1)C(c1ccccc1)c1ccccc1 | 5.5* | 0.4 | 8.5 | 0.1 | 0.2 | 0.0
SMILES | GPR151 activ | TEAD-YAP inh | MITF primary | FBW7 act | GPR151 conf act | GPR119 counter
CCCCC[C@H](O)/C=C/[C@H]1C=CC(=O)[C@@H]1CCCCCCC(=O)OCC | 4.9* | / | -0.2 | / | 0.9 | 2.7
CSc1cccc(NC(=O)c2nnn(CC(=O)Nc3ccc(C)cc3C)c2N)c1 | 1.0 | 7.9 | 3.3 | -0.1 | / | /
CC(NC(=O)CCS(=O)(=O)c1ccc2c(c1)OCC(=O)N2)c1ccc2c(c1)OCCO2 (configuration not stated) | 1.1 | -2.2 | -2.1 | 0.0 | / | /
O=C(NCCN1CCCCC1)C1CCCN(c2nnc(N3CCCC3=O)s2)C1 (configuration not stated) | 0.0 | -1.1 | 8.3 | 0.2 | / | /
Oc1ccc(Nc2nc3nonc3nc2Nc2ccccc2)cc1 | -2.2 | -8.3 | 20.4 | 0.2 | / | /
CCC(C)(C)c1ccc(OCCOCCn2cc([N+](=O)[O-])nc2C)c(C(C)(C)CC)c1 | 5.6* | 1.4 | -9.4 | 0.0 | 0.3 | 5.6
Cc1ccccc1-c1nnc(-c2ccco2)o1 | -4.1 | -32.7 | -5.2 | -0.1 | / | /
Cc1cc(C)cc(NS(=O)(=O)c2ccc3c(c2)OCCCO3)c1 | 1.6 | 4.4 | -0.2 | 0.2 | / | /
CC(=O)N1CCc2cc(S(=O)(=O)NCCC(=O)NCCc3ccc(Cl)cc3)ccc21 | 6.5* | 27.6 | -7.5 | -0.2 | 0.0 | 0.3
CCC1CCCCN1c1ncnc(N)c1[N+](=O)[O-] (configuration not stated) | 2.1 | 30.4 | 13.6 | 0.1 | / | /
Clc1ccc(COc2ccccc2CNn2cnnc2)cc1 | -0.2 | 4.7 | 7.0 | -0.1 | / | /
CC1CN(CC(O)COc2ccc(S(=O)(=O)N3CCCC3)cc2[N+](=O)[O-])CC(C)O1 (configuration not stated) | 5.7* | 15.2 | 28.5 | 0.1 | 0.8 | -3.5
Cc1cc(NCc2cccc(C(F)(F)F)c2)nc(Nc2ccc(C(F)(F)F)cc2)n1 | 0.4 | 10.0 | -3.5 | 0.1 | / | /
Cc1cccc(NC(=O)c2ccc(N3C(=O)C4C5C=CC(C6CC56)C4C3=O)cc2)c1 (configuration not stated) | -1.1 | -9.3 | -12.4 | 0.0 | / | /
O=S(=O)(Nc1ccc(OCc2ccccc2)cc1)c1ccc(Br)cc1 | 0.7 | -3.0 | -0.4 | 0.1 | / | /
Cc1ccc(C)n1-c1ccc(Cl)cc1O | 0.1 | 5.2 | -0.2 | 0.0 | / | /
CCN(CC)C(=O)c1ccc2c(=O)n(-c3ccc(F)cc3)c(=S)[nH]c2c1 | 5.0* | 17.2 | -14.6 | -0.1 | -0.3 | -18.4
COc1cc(C)cc(CN2CCN(Cc3ccc4c(c3)OCO4)CC2)c1O | 5.3* | -11.2 | -0.4 | -0.1 | -0.4 | 7.3
O=C(Nc1ccc(-c2cn[nH]c2)cc1)C1CCc2ccccc2C1 (configuration not stated) | 5.4* | -3.6 | -5.0 | -0.2 | 0.1 | 8.2

Assay outcomes: PubChem BioAssay, The Scripps Research Institute Molecular Screening Center
